Most compounds without a hit are left out; they make up all but 17% or so of the library.
TDP1 block = inhibitors of human tyrosyl-DNA phosphodiesterase TDP1. Q9NUW8. recombinant TDP1, AlphaScreen DNA substrate cleavage. Potency, µM (series often up to 130 µM), most hits filed as inhibitors. hit rate 0.28% among 350,000. AID 485290; further: nearly all actives have a fitted effect of over 40% in size
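Tdp1 1 nM final; 15 min RT w/ cpd; substrate 15 nM, 5 min; beads 10 ug/ml, 10 min; AlphaScreen read. Neg ctrl: no enzyme.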
ClpP mod = qHTS Assay for Activators of ClpP | hit rate 1.9% among 340,000 | Potency, µM (top dose mostly 57.5 µM) | ATP-dependent Clp protease proteolytic subunit (Bacillus subtilis (strain 168)), P80244 | purified B. subtilis ClpP, FRET peptide cleavage, 20 min; active means well fitted falling curve with a large enough effect; inconclusive means small, poorly fitted or top-dose-only effect; inactive means no such curve, though single readings can be large or run the other way; further: the source files actives as falling curves though it sought activators and does not explain the sign; nearly all actives have a fitted effect of over 65% in size
Target sequence (P80244 whole entry, looked up): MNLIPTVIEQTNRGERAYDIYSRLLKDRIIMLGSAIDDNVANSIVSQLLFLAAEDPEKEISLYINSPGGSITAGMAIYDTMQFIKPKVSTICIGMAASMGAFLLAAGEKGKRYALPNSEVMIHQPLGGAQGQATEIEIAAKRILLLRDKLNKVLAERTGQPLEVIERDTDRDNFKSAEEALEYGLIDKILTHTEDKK
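Buffer: 100 mM Tris/HCl pH8, 100 mM KCl, 0.05% low protease BSA, 2.5% glycerol, 0.01% Tween-20. ClpP 10 microg/mL final; 20 min RT; delta FRET normalized to ADEP and DMSO controls.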
TDP1 cell CPT = growth inhibition of DT40 Tdp1-/-;hTDP1 cells with camptothecin (screen for TDP1 inhibitors) | chicken DT40 Tdp1-/-;hTDP1 cells + 20 nM CPT, ATP luminescence, 48 h | Potency, µM (titrated, usually from 46.2 µM), hits mostly inhibitors | hit rate 12% among 420,000; further: nearly all actives have a fitted effect of over 55% in size
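Cell growth measured by CellTiter-Glo luminescence after a minimum 48 h, 37 C compound exposure with 20 nM CPT in Tdp1-knockout DT40 cells stably expressing hTDP1, seeded 400/well; qHTS titration format.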
DT40 TDP1 no CPT = qHTS for Inhibitors of human tyrosyl-DNA phosphodiesterase 1 (TDP1): qHTS in cells in absence of CPT | hit rate 15% among 420,000 | Potency, µM (doses to about 46.2 µM), hits mostly inhibitors | DT40 Tdp1-/- hTDP1 cells, no CPT, ATP luminescence, 48 h; further: nearly all actives have a fitted effect of over 55% in size
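Chicken DT40 Tdp1-/- cells stably complemented with human TDP1 were seeded at 400 cells/well with DMSO in place of 20 nM camptothecin. After compound pinning, cells grew at least 48 hr at 37 °C; viability read by CellTiter-Glo luminescence.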
Large screens that a line does not name were inactive. Unless noted, the call rests on the fitted dose curve; in most records, active means well fitted curve in the direction sought with a large enough effect; inconclusive means small, poorly fitted or top-dose-only effect, or another doubt; inactive means no such curve, though single readings can be large; an effect the other way counts as inactive or inconclusive.

CC1(C(=O)NS(=O)(=O)c2ccc(Cl)s2)CCN1C(=O)C1CCCCC1 (stereo not drawn)	DT40 TDP1 no CPT 7.3µM (no result: TDP1 block)
O=C(CSc1nc(Nc2ccccc2)nc(N2CCOCC2)n1)N1CCCC1	TDP1 cell CPT inconclusive, DT40 TDP1 no CPT 20.6µM
Cc1ccc(OCc2nc(-c3ccccn3)n[nH]2)cc1	TDP1 cell CPT 3.3µM, DT40 TDP1 no CPT 4.6µM
CCOc1ccc(CCNC(=O)Cn2nnc(-c3ccc(OC)c(OC)c3)n2)cc1OCC	TDP1 cell CPT inconclusive, DT40 TDP1 no CPT inconclusive
CCOC(=O)c1cc(-c2ccccc2)sc1NC(=O)CC(C)C	DT40 TDP1 no CPT inconclusive
COc1ccc(NCc2nnc(-c3ccccc3)o2)cc1	none
O=C1CN(S(=O)(=O)c2c(F)cccc2F)CCN1S(=O)(=O)c1ccc2c(c1)OCCO2	none (no result: ClpP mod, TDP1 cell CPT, DT40 TDP1 no CPT)
CC(C)[C@H](NC(=O)OC(C)(C)C)c1cc(C(=O)N[C@@H](C)c2ccccc2)c(N)s1	TDP1 cell CPT inconclusive, DT40 TDP1 no CPT inconclusive (no result: TDP1 block)
COCCNC(=O)c1cc2c(c(-c3cccc(-c4cccc(OC)c4)c3)n1)[C@H](CCO)N(S(=O)C(C)(C)C)C2 (stereo partly drawn)	TDP1 cell CPT inconclusive, DT40 TDP1 no CPT inconclusive (no result: TDP1 block)
CCN1CCN(C(=O)CN(c2cc(OC)ccc2OC)S(C)(=O)=O)CC1	none
Cc1ccc(-c2nnc(Nc3ccc(F)cc3)c3ccccc23)cc1S(=O)(=O)NC(C)C	ClpP mod inconclusive, TDP1 cell CPT inconclusive, DT40 TDP1 no CPT 9.2µM (no result: TDP1 block)
O=C(c1ccc(Br)s1)N(Cc1cccnc1)c1nc2ccc(F)cc2s1	none
S=c1[nH]nc(C2CCCCC2)n1/N=C/C=C/c1ccccc1	TDP1 cell CPT 25.9µM, DT40 TDP1 no CPT inconclusive
Fc1ccc2nc(Nc3ccccc3)sc2c1	ClpP mod 11.2µM, DT40 TDP1 no CPT inconclusive
CCOC(=O)c1cc(-c2ccccc2)sc1NC(=S)Nc1cc(C)ccn1	TDP1 cell CPT inconclusive, DT40 TDP1 no CPT 10.3µM
CCCCN(c1ccccc1)S(=O)(=O)c1cccc2cccnc12	TDP1 cell CPT inconclusive, DT40 TDP1 no CPT 15µM
NC(=S)N/N=C/c1c(O)ccc2ccccc12	TDP1 cell CPT 12µM, DT40 TDP1 no CPT inconclusive
Cc1ccc(S(=O)(=O)CCC(=O)Nc2nnc(-c3ccccc3S(C)(=O)=O)o2)cc1	none
CC1(C)Cc2nc3oc4c(N(CCO)Cc5ccccc5)ncnc4c3cc2CO1	ClpP mod 14.1µM, TDP1 cell CPT 20.6µM, DT40 TDP1 no CPT 20.6µM
Cc1ccc(-c2csc3ncnc(Sc4nnc(CN5CCCCCC5=O)o4)c23)cc1	TDP1 cell CPT 4.11µM, DT40 TDP1 no CPT 6.51µM
O=C1CCC(C(=O)N2CCCC(C(=O)c3ccc4ccccc4c3)C2)=NN1 (stereo not drawn)	TDP1 cell CPT inconclusive, DT40 TDP1 no CPT inconclusive
CS(=O)(=O)N1CCC(Oc2ccccc2C(=O)NC(C2CC2)C2CC2)CC1	none
COc1cccc(Nc2nc3ccccc3n3nnnc23)c1	TDP1 cell CPT inconclusive, DT40 TDP1 no CPT inconclusive

Screens: PubChem, National Center for Advancing Translational Sciences (NCATS)
